ANO1 block = blocks the mouse calcium-activated chloride channel TMEM16A; 310,000 tested, 1.2% active; normalized B-score (activity score, 25-100; higher = stronger inhibition) at 10 µM; HEK293 TMEM16A/YFP iodide influx fluorescence, ionomycin; Q8BHY3;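 active = ratio plate-corrected score three or more library SD toward inhibition, starting fluorescence score within five deviations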;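 also: score derived from kinetic fluorescence span divided by baseline fluorescence per well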
CHT PAM = allosterically activates the human high affinity choline transporter. CHT-expressing cells, membrane potential dye, choline EC20; stronger effect = higher value; LV-AA mutant CHT in HEK293 cells. Q9GZV3. B-score at 10 µM. 310,000 tested, 0.49% active;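 active = initial fluorescence not abnormally high and integrated response B-score, plate-corrected, over 3 SD above library mean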
Target sequence (Q9GZV3 whole entry, looked up): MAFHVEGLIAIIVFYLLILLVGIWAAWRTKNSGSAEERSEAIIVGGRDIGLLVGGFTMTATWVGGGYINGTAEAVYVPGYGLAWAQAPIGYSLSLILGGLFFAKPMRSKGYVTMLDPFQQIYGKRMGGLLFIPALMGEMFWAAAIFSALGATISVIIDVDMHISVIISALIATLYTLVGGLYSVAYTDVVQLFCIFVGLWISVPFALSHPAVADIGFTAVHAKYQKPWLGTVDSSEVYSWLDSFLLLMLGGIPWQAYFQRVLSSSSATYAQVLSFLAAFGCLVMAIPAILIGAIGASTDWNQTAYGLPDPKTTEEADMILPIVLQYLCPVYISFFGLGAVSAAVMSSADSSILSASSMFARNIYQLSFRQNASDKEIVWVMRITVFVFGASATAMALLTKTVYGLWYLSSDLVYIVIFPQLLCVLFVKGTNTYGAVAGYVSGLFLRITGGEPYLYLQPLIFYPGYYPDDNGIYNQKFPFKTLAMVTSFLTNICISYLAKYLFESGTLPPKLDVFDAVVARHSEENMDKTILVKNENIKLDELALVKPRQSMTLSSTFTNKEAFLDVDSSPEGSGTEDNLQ
TMEM16A act = mouse TMEM16A channel activation, primary screen; Q8BHY3; 340,000 tested, 0.3% active; B-score at 10 µM; HEK293 TMEM16A/YFP-H148Q/I152L, iodide quench fluorescence; stronger effect = lower value;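 active = fluorescence-ratio B-score plate-corrected deviation score at least 3 library SD below zero, with starting fluorescence score within 5 deviations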;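 also: channel opened by trigger with iodide after compound preincubation; score built on the fluorescence ratio of max minus min over baseline; more negative score means more quench and so TMEM16A activation or potentiation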
CHT block = inhibitors of human choline transporter CHT. B-score at 10 µM. Q9GZV3. CHT-expressing cells, membrane potential dye, choline response; stronger effect = lower value. 310,000 tested, 0.86% active;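 active = B-score over 3 SD under the library average, and starting fluorescence ratio not unusually high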;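 also: choline stimulus applied at its EC90 after an EC20 pre-addition; B-score computed on integrated fluorescence ratio after choline addition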
CHT activ conf = human CHT activation, confirmatory screen. shares compounds with CHT PAM. CHT-expressing cells, membrane potential dye fluorescence (FDSS); % of choline EC20–EC90 response window; HEK293 expressing CHT LV-AA mutant; choline added at its EC20. activation, % at 10 µM. 2,500 tested, 91% active;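 active = primary screen active, with duplicate mean activation above negative control mean plus 3 SD, cut at about 11% in these data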
HEK293 MP dye = activity in parental HEK293 cells lacking CHT; shares compounds with CHT PAM; membrane potential dye fluorescence (FDSS); measured after EC20 choline addition; 2,500 tested, 62% active; ratio readout change at 10 µM, hits read low;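 active = duplicate-averaged ratio beyond 3 SD from buffer wells, up or down, though filed actives are nearly all decreases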
Active calls of the source: *. Compounds with a hit are over-represented: about 2.4% of the library has one in this group of screens.

What do the screens show for `Cc1cc(C(C)(C)C)cc(C)c1CCNC(=O)c1ccc[n+]([O-])c1`?
ANO1 block: inactive; CHT PAM: inactive; TMEM16A act: inactive; CHT block: inactive

What do the screens show for `COCCNc1nc(SC)nc2sc3c(c12)CCN(C)C3`?
ANO1 block: inactive; CHT PAM: 7.1*; TMEM16A act: inactive; CHT block: inactive; CHT activ conf: 38*; HEK293 MP dye: -44*

What do the screens show for `Fc1ccccc1CNc1ncnc2sccc12`?
ANO1 block: inactive; CHT PAM: inactive; TMEM16A act: inactive; CHT block: inactive

What do the screens show for `Nc1ccc2c(c1)COc1ccccc1O2`?
ANO1 block: inactive; CHT PAM: inactive; TMEM16A act: inactive; CHT block: inactive

Results for CCC(Sc1nc2cc(OC)c(OC)cc2c(=O)n1Cc1ccc(OC)cc1)C(=O)NCCOC (configuration not stated) ?
ANO1 block: inactive; CHT PAM: 6.6*; TMEM16A act: inactive; CHT block: inactive; CHT activ conf: 4; HEK293 MP dye: inactive

How did COc1ccccc1Oc1ccc2c(c1)C(=O)N(c1ccccc1)C2=O do in these assays?
ANO1 block: inactive; CHT PAM: inactive; TMEM16A act: inactive; CHT block: inactive

Results for O=C(c1ccc(Cl)cc1)c1cc([N+](=O)[O-])ccc1N1CCOCC1 ?
ANO1 block: inactive; CHT PAM: inactive; TMEM16A act: inactive; CHT block: inactive; CHT activ conf: 50*; HEK293 MP dye: inactive

What do the screens show for `Cc1cccc(Cn2c(Cc3ccccc3)nc3ccccc32)c1`?
ANO1 block: inactive; CHT PAM: 9.8*; TMEM16A act: inactive; CHT block: inactive; CHT activ conf: 5; HEK293 MP dye: inactive

What do the screens show for `Cc1ccc2nc(N3CCN(C)CC3)c(C=O)c(=O)n2c1`?
ANO1 block: inactive; CHT PAM: inactive; TMEM16A act: inactive; CHT block: inactive; CHT activ conf: 74*; HEK293 MP dye: -51*

Results for CN1CCN(/N=C/c2nc(-c3ccccc3)n3ccccc23)CC1 ?
ANO1 block: inactive; CHT PAM: inactive; TMEM16A act: inactive; CHT block: inactive; CHT activ conf: 27*; HEK293 MP dye: inactive

Results for Fc1ccc(N2CCN(c3nc(-c4ccco4)cc(C(F)(F)F)n3)CC2)cc1 ?
ANO1 block: inactive; CHT PAM: inactive; TMEM16A act: inactive; CHT block: inactive

How did CCCn1c(C)cc(=O)c2cc(NC(=O)c3cnccn3)ccc21 do in these assays?
ANO1 block: inactive; CHT PAM: inactive; TMEM16A act: inactive; CHT block: inactive; CHT activ conf: 41*; HEK293 MP dye: -80*

What do the screens show for `CCN(CC)CCNc1cc(C)c(C#N)c2nc3ccccc3n12`?
ANO1 block: inactive; CHT PAM: inactive; TMEM16A act: inactive; CHT block: inactive; CHT activ conf: 42*; HEK293 MP dye: -81*

How did CC(=O)c1c(-c2ccc(Cl)cc2Cl)noc1C do in these assays?
ANO1 block: inactive; CHT PAM: inactive; TMEM16A act: inactive; CHT block: inactive

How did Cc1ccc(-n2cc(CN3CCN(c4ccccn4)CC3)c(-c3ccc(F)cc3)n2)cc1 do in these assays?
ANO1 block: inactive; CHT PAM: inactive; TMEM16A act: inactive; CHT block: inactive

How did COCCNc1ccnc2c(Cl)cccc12 do in these assays?
ANO1 block: inactive; CHT PAM: 6.3*; TMEM16A act: inactive; CHT block: inactive; CHT activ conf: 57*; HEK293 MP dye: -61*

Results for Cc1n(Cc2ccccc2)c2ccccc2[n+]1Cc1ccccc1 ?
ANO1 block: inactive; CHT PAM: inactive; TMEM16A act: inactive; CHT block: inactive

What do the screens show for `CC(C)C1Oc2ccccc2N(CC(=O)NC2CCCCC2)C1=O` (configuration not stated)?
ANO1 block: inactive; CHT PAM: inactive; TMEM16A act: inactive; CHT block: inactive; CHT activ conf: 9.8*; HEK293 MP dye: inactive

Results for O=C(O)COc1ccc(/C=C/c2nc3ccc([N+](=O)[O-])cc3s2)cc1 ?
ANO1 block: inactive; CHT PAM: 6.7*; TMEM16A act: inactive; CHT block: inactive; CHT activ conf: 46*; HEK293 MP dye: -52*

How did Cc1ccc(C)c(-n2c(Cc3cccs3)n[nH]c2=S)c1 do in these assays?
ANO1 block: inactive; CHT PAM: inactive; TMEM16A act: inactive; CHT block: inactive

How did CC(=O)c1cccc(NC(=O)c2cccc(S(=O)(=O)N3CCOCC3)c2)c1 do in these assays?
ANO1 block: inactive; CHT PAM: inactive; TMEM16A act: inactive; CHT block: inactive

What do the screens show for `O=Cc1cn(CC(=O)N2CCCCCC2)c2ccccc12`?
ANO1 block: inactive; CHT PAM: inactive; TMEM16A act: inactive; CHT block: inactive

Results for Cc1ccnc(SCCn2c(N3CCN(c4ccccc4)CC3)nc3c2c(=O)[nH]c(=O)n3C)n1 ?
ANO1 block: inactive; CHT PAM: 8*; TMEM16A act: inactive; CHT block: inactive; CHT activ conf: 48*; HEK293 MP dye: -41*

Results for CN1CCN(c2nc3c(c(=O)[nH]c(=O)n3C)n2CCSc2nc3ccccc3s2)CC1 ?
ANO1 block: inactive; CHT PAM: 9.2*; TMEM16A act: inactive; CHT block: inactive; CHT activ conf: 50*; HEK293 MP dye: -55*

How did O=C(CCc1nc2ccccc2c(=O)[nH]1)Nc1cccc(S(=O)(=O)N2CCOCC2)c1 do in these assays?
ANO1 block: inactive; CHT PAM: inactive; TMEM16A act: inactive; CHT block: inactive

What do the screens show for `O=C(NC1CCCCC1)C(c1ccc(F)cc1)N(C(=O)c1cccs1)c1ccc2c(c1)OCO2` (configuration not stated)?
ANO1 block: inactive; CHT PAM: inactive; TMEM16A act: inactive; CHT block: inactive

Results for Cc1cc(C)nc(NC(N)=NC(C)c2ccccc2)n1 (configuration not stated) ?
ANO1 block: inactive; CHT PAM: 6.3*; CHT block: inactive; CHT activ conf: 45*; HEK293 MP dye: -34*

What do the screens show for `C/C(=N\N)c1c(-c2ccccc2)c2cc(C)ccc2[nH]c1=O`?
ANO1 block: inactive; CHT PAM: inactive; TMEM16A act: inactive; CHT block: inactive

How did C[N+](C)(C)CC(O)CC(=O)O (configuration not stated) do in these assays?
ANO1 block: inactive; CHT PAM: inactive; TMEM16A act: inactive; CHT block: inactive

How did COc1cc2c(cc1OC)-c1cc3ccc(OC)c(OC)c3c[n+]1CC2 do in these assays?
ANO1 block: inactive; CHT PAM: inactive; TMEM16A act: inactive; CHT block: inactive; CHT activ conf: 36*; HEK293 MP dye: -24*

How did CN(C)CCNc1nc(-c2ccco2)c2c(c1C#N)CC(C)(C)OC2 do in these assays?
ANO1 block: inactive; CHT PAM: 11*; TMEM16A act: inactive; CHT block: inactive; CHT activ conf: 65*; HEK293 MP dye: -91*
